From article PMC8384837, “Expanding the binding specificity for RNA recognition by a PUF domain”
Numbering of substitutions follows the chain as printed.

Legend:
Assay in all cases: yeast three-hybrid, YBZ-1, SC-Leu-His + 0.5 mM 3-AT, 4 days
Conditions in all cases: tags: N-Gal4 AD-HA kept; label: inside an RPR1-promoter hybrid RNA with tandem MS2 sites; ssRNA
[1] = target: PUM1 PUF domain R3-ARR (Homo sapiens, UniProt Q14671 828-1176, C935A;Q939R)
Outline: (§1)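 A centromeric plasmid in strain YBZ-1 co-expressed Pumilio-1 PUF domain libraries, randomized at the three base-contacting residues of each repeat, with matching RNA elements; the strain carries a LexA–MS2 coat fusion and a HIS3 reporter. After four days on SC-Leu (input) or SC-Leu-His + 0.5 mM 3-AT (selection), the repeat regions were PCR-amplified and Illumina-sequenced. The interaction score is the log change in variant frequency from input to selection, using log2 and a pseudocount of 1 where absent.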

[2] = target: PUM1 PUF domain R3-WCM (Homo sapiens, UniProt Q14671 828-1176, C935W;R936C;Q939M)
Outline: as §1

[3] = target: PUM1 PUF domain R3-GYD (Homo sapiens, UniProt Q14671 828-1176, C935G;R936Y;Q939D)
Outline: as §1

[4] = target: PUM1 PUF domain R5-KNC (Homo sapiens, UniProt Q14671 828-1176, C1007K;R1008N;Q1011C)
Outline: as §1

[5] = target: PUM1 PUF domain R5-GFL (Homo sapiens, UniProt Q14671 828-1176, C1007G;R1008F;Q1011L)
Outline: as §1

[6] = target: PUM1 PUF domain R5-RCR (Homo sapiens, UniProt Q14671 828-1176, C1007R;R1008C;Q1011R)
Outline: as §1

[7] = target: T1, PUM1 PUF domain R6-HYS (Homo sapiens, UniProt Q14671 828-1176, N1043H;Q1047S)
T1 sequence: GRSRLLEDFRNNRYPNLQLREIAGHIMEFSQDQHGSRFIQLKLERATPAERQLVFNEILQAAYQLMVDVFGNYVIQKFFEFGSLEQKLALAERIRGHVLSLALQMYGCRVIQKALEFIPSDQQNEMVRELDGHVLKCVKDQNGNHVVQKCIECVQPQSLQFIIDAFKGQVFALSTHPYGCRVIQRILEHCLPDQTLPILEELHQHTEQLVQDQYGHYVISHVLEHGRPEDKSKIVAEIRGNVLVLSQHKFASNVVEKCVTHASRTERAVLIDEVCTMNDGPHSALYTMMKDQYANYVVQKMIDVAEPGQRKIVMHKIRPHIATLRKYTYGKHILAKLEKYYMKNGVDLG
Outline: as §1

[8] = target: PUM1 PUF domain R4-PFR (Homo sapiens, UniProt Q14671 828-1176, N971P;H972F;Q975R)
Outline: as §1

[9] = target: PUM1 PUF domain R8-PFQ (Homo sapiens, UniProt Q14671 828-1176, N1122P;Y1123F)
Outline: as §1

[10] = target: T2, PUM1 PUF domain R6-CWG (Homo sapiens, UniProt Q14671 828-1176, N1043C;Y1044W;Q1047G)
T2 sequence: T1 sequence with H216C, Y217W, S220G
Outline: as §1

[11] = target: PUM1 PUF domain R4-WAR (Homo sapiens, UniProt Q14671 828-1176, N971W;H972A;Q975R)
Outline: as §1

[12] = target: PUM1 PUF domain R8-RRP (Homo sapiens, UniProt Q14671 828-1176, N1122R;Y1123R;Q1126P)
Outline: as §1

[13] = target: PUM1 PUF domain R5-CAR (Homo sapiens, UniProt Q14671 828-1176, R1008A;Q1011R)
Outline: as §1

[14] = target: PUM1 PUF domain R7-KFF (Homo sapiens, UniProt Q14671 828-1176, S1079K;N1080F;E1083F)
Outline: as §1

[15] = target: PUM1 PUF domain R3-RRM (Homo sapiens, UniProt Q14671 828-1176, C935R;Q939M)
Outline: as §1

[16] = target: T3, PUM1 PUF domain R6-RWT (Homo sapiens, UniProt Q14671 828-1176, N1043R;Y1044W;Q1047T)
T3 sequence: T1 sequence with H216R, Y217W, S220T
Outline: as §1

[17] = target: PUM1 PUF domain R7-GVN (Homo sapiens, UniProt Q14671 828-1176, S1079G;N1080V;E1083N)
Outline: as §1

[18] = target: PUM1 PUF domain R1-RHV (Homo sapiens, UniProt Q14671 828-1176, S863R;R864H;Q867V)
Outline: as §1

[19] = target: PUM1 PUF domain R1-KDL (Homo sapiens, UniProt Q14671 828-1176, S863K;R864D;Q867L)
Outline: as §1

[20] = target: PUM1 PUF domain R1-HGR (Homo sapiens, UniProt Q14671 828-1176, S863H;R864G;Q867R)
Outline: as §1

With “GGCUAGAACUAGUGGAUCCCCCGGCGCCCGGCGGCUCGAGCCCGGGUAAGUGUAAGUAGUCUGCAUGCCGCCGGGCGCCAUGCCUGCAGGUCGACUCUAGAAAACAUG” the binding signal [1] was 1.41 log2 enrichment (interaction score), the binding signal [2] was 4.19 log2 enrichment (interaction score) and the binding signal [3] was 5.08 log2 enrichment (interaction score).

In the case of “GGCUAGAACUAGUGGAUCCCCCGGCGCCCGGCGGCUCGAGCCCGGGUAAGUGUUAAUAGUCUGCAUGCCGCCGGGCGCCAUGCCUGCAGGUCGACUCUAGAAAACAUG”, the binding signal [4] is reported as 4.22 log2 enrichment (interaction score), the binding signal [5] is reported as 5.05 log2 enrichment (interaction score) and the binding signal [6] is reported as 2.8 log2 enrichment (interaction score).

In the case of “GGCUAGAACUAGUGGAUCCCCCGGCGCCCGGCGGCUCGAGCCCGGGUAAGUGUAAAUAGUCUGCAUGCCGCCGGGCGCCAUGCCUGCAGGUCGACUCUAGAAAACAUG”, the binding signal [7] is reported as 3.52 log2 enrichment (interaction score), the binding signal [5] is reported as 3.65 log2 enrichment (interaction score) and the binding signal [1] is reported as 2.49 log2 enrichment (interaction score). The binding signal [8] was 1.61 log2 enrichment (interaction score), the binding signal [9] was 2.66 log2 enrichment (interaction score) and the binding signal [10] was 3.03 log2 enrichment (interaction score). The binding signal [11] was 1.01 log2 enrichment (interaction score) and the binding signal [12] was 2.63 log2 enrichment (interaction score).

For “GGCUAGAACUAGUGGAUCCCCCGGCGCCCGGCGGCUCGAGCCCGGGUAAGUGUCAAUAGUCUGCAUGCCGCCGGGCGCCAUGCCUGCAGGUCGACUCUAGAAAACAUG”, the binding signal [6] was 3.99 log2 enrichment (interaction score) and the binding signal [13] was 4.28 log2 enrichment (interaction score).

With “GGCUAGAACUAGUGGAUCCCCCGGCGCCCGGCGGCUCGAGCCCGGGUAAGUCUAAAUAGUCUGCAUGCCGCCGGGCGCCAUGCCUGCAGGUCGACUCUAGAAAACAUG” the binding signal [14] was 2.82 log2 enrichment (interaction score).

In the case of “GGCUAGAACUAGUGGAUCCCCCGGCGCCCGGCGGCUCGAGCCCGGGUAAGUGUAAUUAGUCUGCAUGCCGCCGGGCGCCAUGCCUGCAGGUCGACUCUAGAAAACAUG”, the binding signal [1] is reported as 3.37 log2 enrichment (interaction score) and the binding signal [15] is reported as 3.06 log2 enrichment (interaction score).

In the case of “GGCUAGAACUAGUGGAUCCCCCGGCGCCCGGCGGCUCGAGCCCGGGUAAGUGUGAAUAGUCUGCAUGCCGCCGGGCGCCAUGCCUGCAGGUCGACUCUAGAAAACAUG”, the binding signal [5] is reported as 1.77 log2 enrichment (interaction score).

“GGCUAGAACUAGUGGAUCCCCCGGCGCCCGGCGGCUCGAGCCCGGGUAAGCGUAAAUAGUCUGCAUGCCGCCGGGCGCCAUGCCUGCAGGUCGACUCUAGAAAACAUG” was tested, and the binding signal [9] was 3.59 log2 enrichment (interaction score) and the binding signal [12] was 4.45 log2 enrichment (interaction score).

In the case of “GGCUAGAACUAGUGGAUCCCCCGGCGCCCGGCGGCUCGAGCCCGGGUAAGUAUAAAUAGUCUGCAUGCCGCCGGGCGCCAUGCCUGCAGGUCGACUCUAGAAAACAUG”, the binding signal [14] is reported as 3.16 log2 enrichment (interaction score).

For “GGCUAGAACUAGUGGAUCCCCCGGCGCCCGGCGGCUCGAGCCCGGGUAAGUGAAAAUAGUCUGCAUGCCGCCGGGCGCCAUGCCUGCAGGUCGACUCUAGAAAACAUG”, the binding signal [16] was 3.03 log2 enrichment (interaction score) and the binding signal [10] was 4.54 log2 enrichment (interaction score).

For “GGCUAGAACUAGUGGAUCCCCCGGCGCCCGGCGGCUCGAGCCCGGGUAAGUGUAUAUAGUCUGCAUGCCGCCGGGCGCCAUGCCUGCAGGUCGACUCUAGAAAACAUG”, the binding signal [8] was 4.81 log2 enrichment (interaction score).

With “GGCUAGAACUAGUGGAUCCCCCGGCGCCCGGCGGCUCGAGCCCGGGUAAGUUUAAAUAGUCUGCAUGCCGCCGGGCGCCAUGCCUGCAGGUCGACUCUAGAAAACAUG” the binding signal [17] was 3.93 log2 enrichment (interaction score).

In the case of “GGCUAGAACUAGUGGAUCCCCCGGCGCCCGGCGGCUCGAGCCCGGGUAAGUGUAAAUCGUCUGCAUGCCGCCGGGCGCCAUGCCUGCAGGUCGACUCUAGAAAACAUG”, the binding signal [18] is reported as 1.47 log2 enrichment (interaction score) and the binding signal [19] is reported as 0.72 log2 enrichment (interaction score).

For “GGCUAGAACUAGUGGAUCCCCCGGCGCCCGGCGGCUCGAGCCCGGGUAAGUGUACAUAGUCUGCAUGCCGCCGGGCGCCAUGCCUGCAGGUCGACUCUAGAAAACAUG”, the binding signal [8] was 6.57 log2 enrichment (interaction score) and the binding signal [11] was 3.19 log2 enrichment (interaction score).

“GGCUAGAACUAGUGGAUCCCCCGGCGCCCGGCGGCUCGAGCCCGGGUAAGUGUAAAUUGUCUGCAUGCCGCCGGGCGCCAUGCCUGCAGGUCGACUCUAGAAAACAUG” was tested, and the binding signal [18] was 2.89 log2 enrichment (interaction score), the binding signal [20] was 2.93 log2 enrichment (interaction score) and the binding signal [19] was 3.53 log2 enrichment (interaction score).
